Drawing on the supplement of paper PMC6555819, this text covers PBM binding z-score for 14 sequences.

Holding throughout (assay): PBM binding z-score (relative to random genomic background probes); higher = stronger binding; sequences stand for … in GC…GCGATTGACAGCGTAGAATGAAGG
The subject of test [1] is RARb homodimer (NR concentration 270 nM). The method in brief: (§1)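 Ligand-free nuclear receptor dimers were bound for 1 h to custom Agilent 4×180K protein-binding microarrays. Detection used antibodies against each partner (one per run). Binding z-scores rest on regression-normalized fluorescence, with random background probes as the reference.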
Test [2] has as its system RARg:RXRa (NR concentration 270 nM, RXRa partner concentration 90 nM). The method in brief:
as §1

Test [3] has as its system RARg homodimer (NR concentration 270 nM). The method in brief: as §1
In test [4] the test system is RXRa DBDmut IVT, anti-RXR (DBD mutation: RXRa K156A/R161A, NR concentration 90 nM). The method in brief: as §1
Test [5] has as its system RXRa homodimer (NR concentration 180 nM). The method in brief: as §1
In test [6] the test system is THRa:RXRa (NR concentration 90 nM, RXRa partner concentration 90 nM). The method in brief: as §1
Test [7] deals with THRa homodimer (NR concentration 90 nM). The method in brief:
as §1

Test [8] concerns VDR homodimer (NR concentration 270 nM). The method in brief:
as §1

Turning to AGAATGAGGTTACAAAAGATCAGGGAAACGCTTG, the PBM binding z-score in test [1] is 0.449; in test [2], 1.86; in test [3] it was 1.58; in test [4] it was 1.16; in test [5], 2.44; in test [6] it was 2.6. Also, the PBM binding z-score in test [7] is -0.0281; in test [8], 0.342.

With AGAACGAGGGCAAGCTGAGTTGATAGCAGAGTAG, the PBM binding z-score in test [1] stood at 1.06; in test [2] it was 1.53; in test [3], 1.97; in test [4], 2.1; in test [5], 0.964; in test [6], 1.35. The PBM binding z-score was -0.471 in test [7] and 1.36 in test [8].

With CGTCCAAGCTCAAAGGTCAGTGAAGAGATGACGG, the PBM binding z-score turned out to be 4.4 in test [1]; 4.58 in test [2]; 5.11 in test [3]; 0.306 in test [4]; 4.05 in test [5]; 2.33 in test [6]. Besides, the figures for the PBM binding z-score in test [7] and in test [8] were 0.0443 and 0.215, respectively.

In the case of CGAACTCGGTCATCCAGGACAGTGAATACATTGA, the PBM binding z-score in test [1] turned out to be 1.59; in test [2], 2.22; in test [3], 2.83; in test [4], 0.985; in test [5] it was 0.784; in test [6], 2.12. For the same sequence, the PBM binding z-score in test [7] is 0.998; in test [8], 1.15.

As to GATATAGGGTCAAGGCCAGAGTACGCGTATTGAT, the PBM binding z-score in test [1] was found to be 3.71; in test [2], 5.6; in test [3], 5.13; in test [4], 2.83; in test [5], 5.81; in test [6], 3.96. The PBM binding z-score in test [7] is 2.03; in test [8], 2.59.

Consider CCTCGGAGGACAGAAGGGCAGAGCTGTCCGCTTT, for which the PBM binding z-score was 0.947 in test [1]; 0.328 in test [2]; 0.965 in test [3]; -0.318 in test [4]; -0.72 in test [5]; -0.248 in test [6]. For the same sequence, the PBM binding z-score in test [7] was -1.05; in test [8] it was -0.623.

In the case of CCTGCTAGGTCCATGGTCAGCTAAAGCAGCTCGC, the PBM binding z-score is 0.248 in test [1]; -0.442 in test [2]; -0.195 in test [3]; 1.19 in test [4]; -0.603 in test [5]; -0.287 in test [6]. For the same sequence, the PBM binding z-score in test [7] was -0.629; in test [8], 0.0229.

Consider GGAACAAGGGCAAGTTGATAGCAGAGTTTGATGG, for which the PBM binding z-score in test [1] turned out to be 1.92; in test [2], 1.5; in test [3] it was 2.02; in test [4], 1.47; in test [5] it was 0.773; in test [6], 1.14. Moreover, the PBM binding z-score in test [7] is 0.372; in test [8], 1.27.

For the sequence AGTCAAAGTTCATCTAGCTAACGTAAGATATGCT, the PBM binding z-score worked out at 3.76 in test [1]; 5.27 in test [2]; 6 in test [3]; 4.58 in test [4]; 4.7 in test [5]; 1.67 in test [6]. Also, the PBM binding z-score in test [7] was -0.302; in test [8], 4.9.

Turning to ACTATTAGTTGACTTAGGCCAACCGATACGACGC, the PBM binding z-score in test [1] was 0.826; in test [2] it was 0.899; in test [3] it was 0.91; in test [4], 0.805; in test [5] it was 0.539; in test [6] it was 0.898. Besides, the PBM binding z-score in test [7] came to 0.912; in test [8] it was 0.435.

In the case of GATACAGGGTCAAAGCCAGAGTACGCGTATTGAT, the PBM binding z-score in test [1] was found to be 2.86; in test [2], 5.42; in test [3], 4.41; in test [4], 3.04; in test [5], 5.84; in test [6] it was 3.25. The figures for the PBM binding z-score in test [7] and in test [8] were 0.312 and 2.99, respectively.

On to CGAACTAGGTCATCCAGAACAGTGAATACATTGA, for which the PBM binding z-score worked out at 2.8 in test [1]; 4.03 in test [2]; 4.69 in test [3]; 2.23 in test [4]; 2.89 in test [5]; 2.64 in test [6]. The PBM binding z-score in test [7] is 1.15; in test [8], 1.17.

Take TCATATAGGTAATACAGGTGAAAGGCGGCATCTA: the PBM binding z-score worked out at 0.722 in test [1]; 0.622 in test [2]; 0.526 in test [3]; 1.84 in test [4]; 1.32 in test [5]; 0.852 in test [6]. Moreover, the PBM binding z-score worked out at 0.543 in test [7] and 0.774 in test [8].

For TAGCCTAGGTCATTCAGGGGACAGTATAGAAAGC, the PBM binding z-score in test [1] worked out at 3.89; in test [2], 6.43; in test [3], 4.2; in test [4], 2.35; in test [5] it was 2.9; in test [6], 3.75. For the same sequence, the PBM binding z-score in test [7] was 1.54; in test [8], 1.66.
